Each structure is given as a SMILES string. The campaign covered roughly 2,000 compounds. About 250 (12%) were called active. Only a selection was taken, and actives are over-represented in it overall. A number with no mark means an inactive call. Rule as the data show it: active = hERG blockade below about -20% or above about 20%; inactive = in between.

Sequence of Voltage-gated inwardly rectifying potassium channel KCNH2 (Homo sapiens) (Q12809 whole entry, looked up): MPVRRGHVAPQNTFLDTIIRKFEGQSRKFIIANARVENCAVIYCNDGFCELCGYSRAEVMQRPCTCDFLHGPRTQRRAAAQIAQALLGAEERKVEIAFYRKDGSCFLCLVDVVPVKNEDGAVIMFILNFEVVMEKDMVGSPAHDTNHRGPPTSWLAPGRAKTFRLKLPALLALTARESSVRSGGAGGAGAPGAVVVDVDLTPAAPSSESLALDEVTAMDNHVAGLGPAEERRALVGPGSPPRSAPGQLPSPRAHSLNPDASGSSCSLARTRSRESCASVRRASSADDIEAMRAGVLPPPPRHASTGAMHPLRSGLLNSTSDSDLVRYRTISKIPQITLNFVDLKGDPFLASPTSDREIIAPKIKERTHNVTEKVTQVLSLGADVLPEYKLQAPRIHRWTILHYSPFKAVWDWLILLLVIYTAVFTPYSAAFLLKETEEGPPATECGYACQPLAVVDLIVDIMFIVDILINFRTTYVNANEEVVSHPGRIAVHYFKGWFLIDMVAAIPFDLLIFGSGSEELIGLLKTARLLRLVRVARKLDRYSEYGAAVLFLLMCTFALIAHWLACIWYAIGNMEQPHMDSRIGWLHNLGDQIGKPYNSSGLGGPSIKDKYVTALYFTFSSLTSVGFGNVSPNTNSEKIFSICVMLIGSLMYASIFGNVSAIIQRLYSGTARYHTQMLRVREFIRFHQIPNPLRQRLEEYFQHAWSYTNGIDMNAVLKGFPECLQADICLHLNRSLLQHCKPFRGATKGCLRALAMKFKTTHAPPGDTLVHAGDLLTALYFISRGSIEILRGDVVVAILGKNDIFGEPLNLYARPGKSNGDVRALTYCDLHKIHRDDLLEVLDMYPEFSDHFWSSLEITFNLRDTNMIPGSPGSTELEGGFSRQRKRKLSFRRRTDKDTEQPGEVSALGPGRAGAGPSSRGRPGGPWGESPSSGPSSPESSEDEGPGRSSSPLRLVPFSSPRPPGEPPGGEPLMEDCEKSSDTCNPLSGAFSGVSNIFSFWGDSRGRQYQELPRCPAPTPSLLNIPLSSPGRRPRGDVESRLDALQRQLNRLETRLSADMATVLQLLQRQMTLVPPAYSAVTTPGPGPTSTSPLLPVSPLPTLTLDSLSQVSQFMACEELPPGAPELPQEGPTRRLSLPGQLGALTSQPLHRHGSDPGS

This assay has as its target Voltage-gated inwardly rectifying potassium channel KCNH2 (Homo sapiens) (UniProt Q12809). In words: KCNH2 potassium channel function modulators, cell-based (AID 376).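 Also: 0% = buffer alone and 100% = reference blocker.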 The settings on record: hERG-expressing cells, channel activity single-concentration screen; concentration not given here. For orientation: The hERG channel carries a current that helps repolarise heart muscle cells.
Consider `COc1cc2c3cc1Oc1c(O)c(OC)cc4c1C(Cc1ccc(cc1)Oc1cc(ccc1O)CC3N(C)CC2)N(C)CC4` (configuration not stated), for which the hERG blockade is 38.6% (active). Under `CN1CC(C(=O)NC2(C)OC3(O)C4CCCN4C(=O)C(Cc4ccccc4)N3C2=O)C=C2c3cccc4[nH]cc(c34)CC21` (configuration not stated) stands 6.97%; under `COc1cc2cc(c1Cl)N(C)C(=O)CC(OC(=O)C(C)C)C1(C)OC1C(C)C1CC(O)(NC(=O)O1)C(OC)C=CC=C(C)C2` (configuration not stated), 33% (active). In the case of `O=C(O)CNCP(=O)(O)O` it was -1.2%; in that of `CC(C)CC(=O)CC(O)C(Cl)(Cl)Cl` (configuration not stated), -17%. In the case of `Oc1ccc(C(O)C2CCCCN2)cc1O` (configuration not stated) it was 1.5%; in that of `O=c1[nH]cnc2[nH]cc(CN3CCCCC3)c12`, 1.35%; in that of `O=C(O)CC1OCC=C2CN3CCC45C6=CC(=O)C(=O)C([N+](=O)[O-])=C6NC4C1C2CC35` (configuration not stated), 13.9%. As to `C[As+](C)(c1ccc(Br)c([N+](=O)[O-])c1)c1ccc(Br)c([N+](=O)[O-])c1.O=[N+]([O-])[O-]`, the hERG blockade is 13.6%.

For the molecule `COc1cc(O)c2c(O)c3c(c4c2c1C1(C4)C(C)=CCCC1(C)C)C(O)C1(O)CC(=O)C(C(N)=O)=C(O)C1(O)C3=O` (configuration not stated), the hERG blockade is 24.7% (active). In the case of `NC(Cc1ccccc1)P(=O)(O)O` (configuration not stated) it was 1.7%.

Consider `c1cncc(CNCCN2CCNCC2)c1`, for which the hERG blockade is -8.8%. Under `CSCCC(N)P(C)(=O)O` (configuration not stated) stands -4.74%. In the case of `COC([CH2][Hg][n]1cnc2c1c(=O)n(C)c(=O)n2C)CN1C(=O)c2ccccc2S1(=O)=O` (configuration not stated), the hERG blockade was -10.9%. As to `NC(=O)c1ccc(C(=O)Nc2ccc([As](=O)(O)O)cc2)cc1`, the hERG blockade was 8.1%. In the case of `CN(C)CCC(C#N)(c1ccccc1)c1ccccc1` it was 6.53%; in that of `O=C(O)CSCC(=O)O`, -1.83%; in that of `CN(C)CCCNc1c2c(nc3ccc(Cl)cc13)CCCC2`, 65.9% (active). As for `CC(Br)(C(=O)O)C(Br)C(=O)O` (configuration not stated), the hERG blockade is 11.1%. Under `NC(CCP(=O)(O)O)C(=O)O` (configuration not stated) stands 5.51%; under `O=C(O)C(Cc1cnc[nH]1)N1C(=O)c2ccccc2C1=O` (configuration not stated), 14.2%. Turning to `O=C(O)C[O][Sb][O]CC(=O)O`, the hERG blockade is 2.23%. In the case of `c1ccc(C[N+]23CN4CN(CN(C4)C2)C3)cc1` it was -14.9%; in that of `O=P(O)(O)CCP(=O)(O)O`, -9.16%. In the case of `NNc1nncn1N` it was -1.06%; in that of `O=C(O)Cc1ccc([N+](=O)[O-])cc1[N+](=O)[O-]`, -15.6%. Under `CCC1=C(CC2NCCc3cc(OC)c(OC)cc32)CC2c3ccccc3CCN2C1` (configuration not stated) stands 46% (active); under `ClCC[N+]12CC[N+](CCCl)(CC1)C2` (tested in a mixture with another compound), 11.5%.

For `NC(CP(=O)(O)O)C(=O)O` (configuration not stated), the hERG blockade was 0.269%. Under `Nc1cc[c]([Hg])cc1.Nc1nc2c(ncn2C2OC(CO)C(O)C2O)c(=[SH+])[nH]1` (configuration not stated) stands 2%.

As to `N#CS.N=C=S.N=C=S.[Cu+2].[NH2-].[NH2-].[NH2-].[NH2-].c1ccc2ncccc2c1`, the hERG blockade was 6.79%.

Take `O=[As](O)(O)c1ccc(N=Nc2ccc(O)cc2)cc1`: the hERG blockade is -7.36%. Under `Cc1ccc(O)cc1` (tested in a mixture with another compound) stands -3.08%; under `Oc1cccc2cccnc12`, -22.9% (active); under `O=C(O)CC1NCc2cc3ccccc3nc21` (configuration not stated), -11.4%. Under `CC12CCC(O)CC1CCC1C2CCC2(C)C(C(=O)CC(O)C(F)(F)F)CCC12` (configuration not stated) stands -1.73%; under `CCC(O)(C(=O)O)c1cc2n(c(=O)c1CO)Cc1cc3ccccc3nc1-2` (configuration not stated), -3.09%; under `O=C(O)C(O)(c1ccc(-c2ccccc2)cc1)c1ccc(-c2ccccc2)cc1`, 33.6% (active). On to `Cc1cc[c]([Sb]2[O]C(CO)C(C(O)C(O)C(=O)O)[O]2)cc1` (configuration not stated), for which the hERG blockade was -4.77%. In the case of `[N-]=[N+]=CC(=O)CCC(N)C(=O)O` (configuration not stated) it was 2.68%; in that of `CSc1ccc2c(c1)c(CCN)c(C)n2Cc1ccccc1Cl`, 102% (active).

Regarding `CCOC(=O)C1C(O)CC2c3ccccc3-c3ccccc3C21` (configuration not stated), the hERG blockade is -9.9%. In the case of `O=P(O)(OP(=O)(O)c1ccccc1)c1ccccc1` (tested in a mixture with another compound) it was -3.18%; in that of `CCCOC(=O)C1C2CCC(O2)C1C(=O)O` (configuration not stated), 8.66%; in that of `COc1ccc(CC2C(=O)NC(C)C(=O)N(C)C3C(=O)N(C)C(Cc4ccc(O)c(c4)Oc4ccc(cc4)C3O)C(=O)NC(C)C(=O)NC(C)C(=O)N2C)cc1` (configuration not stated), 6.31%.

For the molecule `C=C(C)c1ccccc1` (tested in a mixture with another compound), the hERG blockade was 1.7%. Under `CC1(C)CC(=N[N-]C(N)=[SH+])CC(C)(C)N1.CC1(C)CC(=N[N-]C(N)=[SH+])CC(C)(C)N1.[Ni]` stands -0.871%; under `Cc1c(C(C)C2NCC(C)CC2O)ccc2c1CC1C2CC=C2CC(O)CCC21C` (configuration not stated), 75.5% (active). Under `O=C(O)C1[O][Sb][O]C(C(=O)O)C1O` (configuration not stated) stands -9.98%. In the case of `O=C(CCN1CC2CCC(CC2)C1)c1cccs1` it was 29.2% (active); in that of `OC(CN1CC1)C(O)CN1CC1` (configuration not stated), 3.04%; in that of `Nc1nc2c(ncn2C2OC(CO)C(O)C2O)c(=[SH+])[nH]1.O=[N+]([O-])c1ccc(O)[c]([Hg])c1` (configuration not stated), 5.92%.

For the molecule `CC(=O)OC1=CC2=CCC3C4CCC(=O)C4(C)CC(=O)C3(S)C2(C)CC1` (configuration not stated), the hERG blockade is -3.78%. In the case of `CS(=O)(=O)OC1CN2CCC1CC2` (configuration not stated) it was -24.5% (active).

Take `CC1(C)N=C(N)N=C(N)N1c1cccc(C(=O)Nc2ccc(S(=O)(=O)F)cc2)c1`: the hERG blockade was 24.1% (active). Turning to `CC1C(C)N1CC(O)Cn1ccnc1[N+](=O)[O-]` (configuration not stated), the hERG blockade is 8.14%. Under `CC1(C)CCC(C)(C)c2c1ccc(O)c2Cc1c(O)ccc2c1C(C)(C)CCC2(C)C` stands -7.52%. In the case of `CCSCCC(N)C(=O)O` (configuration not stated) it was -2.21%. In the case of `COc1cccc2c1C(=O)c1c(O)c3c(c(O)c1C2=O)CC(O)(C(C)=NO)CC3OC1CC(N)C(O)C(C)O1` (configuration not stated) it was 36.3% (active).

For `O=C(O)c1cccc([As]=[As]c2cccc(C(=O)O)c2)c1` (configuration not stated), the hERG blockade is -10.8%. Under `O=C(c1ccccc1)C1C(c2ccccc2[N+](=O)[O-])N1C1CCCCC1` (configuration not stated) stands 24.1% (active); under `NCCCN1CCN(c2ccccc2)CC1`, -0.441%.

These data come from PubChem BioAssay AID376 (PDSP, 2006).
